Experimental findings from PubChem BioAssay (Tox21) are described below.

Records with an inconclusive call do not appear. The source made the active and inactive calls. Unless noted, calls follow the shape of the dose curve; as a rule, active = well fitted curve in the direction sought with a large enough effect in the repeat runs; inconclusive = weak or mixed curves; inactive = no such curve, though single readings can be large; an effect the other way counts as inactive or inconclusive.

A short description of assay [1]: qHTS assay to identify small molecule antagonists of the glucocorticoid receptor (GR) signaling pathway - cell viability counter screen (AID 720693). Also: nearly all actives have a fitted effect of over 55% in size. Background: In qHTS, concentration-response curves come from the screen itself.
Assay [2] is described as follows: qHTS assay for identifying genotoxic compounds that show differential cytotoxicity against isogenic chicken DT40 cell lines with known DNA damage response pathways - Rad54/Ku70 mutant cell line (AID 743015). Also: nearly all actives have a fitted effect of over 60% in size.
Assay [3] can be described thus: qHTS assay to identify small molecule antagonists of the androgen receptor (AR) signaling pathway - cell viability counter screen (AID 743033; also: nearly all actives have a fitted effect of over 45% in size).
Assay [4] addresses Androgen receptor (Homo sapiens) (UniProt P10275). Description: qHTS assay to identify small molecule agonists of the androgen receptor (AR) signaling pathway using the MDA cell line (AID 743040; also: nearly all actives have a fitted effect of over 20% in size). Put shortly:
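MDA-kb2 breast carcinoma cells carrying MMTV-luciferase (responsive to AR and GR), plated 5 h then treated 16 h with compounds at 37C, 0% CO2. Read-out was ONE-Glo luminescence after 30 min at room temperature.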

Assay [5] in a line: qHTS assay to identify small molecule antagonists of the androgen receptor (AR) signaling pathway using the MDA cell line - cell viability counter screen (AID 743041; also: nearly all actives have a fitted effect of over 45% in size). Put shortly: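 MDA-kb2 AR-luc cells (MMTV-luciferase, AR/GR responsive) treated with compounds plus R1881 agonist for 16 h at 37C. CellTiter-Fluor added at 15.5 h; fluorescence read after 30 min in the same wells.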

A short description of assay [6]: qHTS assay to identify small molecule antagonists of the thyroid receptor (TR) signaling pathway - cell viability counter screen (AID 743064). Also: nearly all actives have a fitted effect of over 50% in size. Put shortly: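 Rat GH3 pituitary tumor cells stably expressing two TR response elements driving luciferase were plated, rested 4 h, then dosed with library compounds and T3 (1 nM final). After 23.5 h at 37 °C, CellTiter-Fluor was added for 30 min and fluorescence recorded.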

Assay [7] in a line: qHTS assay to identify small molecule antagonists of the thyroid receptor (TR) signaling pathway (AID 743065). Also: nearly all actives have a fitted effect of over 55% in size. Also: potency is read from the fitted curve at half-maximal effect. Put shortly:
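GH3.TRE-Luc rat pituitary cells (two TREs driving luciferase) were dosed with compound, then stimulated with 1 nM T3 (final) for 23.5 h at 37 C. ONE-Glo luminescence was the read-out, with CellTiter-Fluor fluorescence as the cytotoxicity counter-screen.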

The test system of assay [8] is thyroid hormone receptor (rat, GH3 cells). The assay is described as follows: qHTS assay to identify small molecule agonists of the thyroid receptor (TR) signaling pathway (AID 743066; calls by dose curve).
Assay [9] can be described thus: qHTS assay to identify small molecule antagonists of the estrogen receptor alpha (ER-alpha) signaling pathway - cell viability counter screen (AID 743074; calls by dose curve;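 also: HEK293 cells carrying ER-alpha-UAS-bla reporter stimulated with 17beta-estradiol; nearly all actives have a fitted effect of over 45% in size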).
Assay [10] in a line: qHTS assay to identify small molecule antagonists of the estrogen receptor alpha (ER-alpha) signaling pathway using the BG1 cell line - cell viability counter screen (AID 743081).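 Also: compound given together with 17beta-estradiol as the ER stimulus; series mostly up to about 70 µM; nearly all actives have a fitted effect of over 45% in size.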
Assay [11] concerns the target Aromatase (Homo sapiens) (UniProt P11511). Description: qHTS assay to identify aromatase inhibitors (AID 743083). Also: series mostly up to about 70 µM; nearly all actives have a fitted effect of over 55% in size.
Assay [12] can be described thus: qHTS assay to identify aromatase inhibitors - cell viability counter screen (AID 743084).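 Also: cells stimulated with testosterone during compound exposure; nearly all actives have a fitted effect of over 55% in size.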
A short description of assay [13]: qHTS assay for identifying genotoxic compounds that show differential cytotoxicity against isogenic chicken DT40 cell lines with known DNA damage response pathways - Rev3 mutant cell line (AID 743014). Also: nearly all actives have a fitted effect of over 55% in size. Also: potency is read from the fitted curve at half-maximal effect.
Assay [14] deals with Androgen receptor (Homo sapiens) (UniProt P10275). The assay is described as follows: qHTS assay to identify small molecule antagonists of the androgen receptor (AR) signaling pathway (AID 743035; active = well fitted inhibition curve with a large enough effect in the signal ratio in the repeat runs, not every such curve was filed as active; the % refers to the signal ratio). The gist of the method: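 Using qHTS, AR-UAS-bla GripTite HEK293 cells received compound, then R1881, and were cultured 16 h at 37C/5% CO2 before a 2 h room-temperature LiveBLAzer B/G FRET substrate step and fluorescence measurement.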
Androgen receptor (Homo sapiens), sequence (P10275 whole entry, looked up): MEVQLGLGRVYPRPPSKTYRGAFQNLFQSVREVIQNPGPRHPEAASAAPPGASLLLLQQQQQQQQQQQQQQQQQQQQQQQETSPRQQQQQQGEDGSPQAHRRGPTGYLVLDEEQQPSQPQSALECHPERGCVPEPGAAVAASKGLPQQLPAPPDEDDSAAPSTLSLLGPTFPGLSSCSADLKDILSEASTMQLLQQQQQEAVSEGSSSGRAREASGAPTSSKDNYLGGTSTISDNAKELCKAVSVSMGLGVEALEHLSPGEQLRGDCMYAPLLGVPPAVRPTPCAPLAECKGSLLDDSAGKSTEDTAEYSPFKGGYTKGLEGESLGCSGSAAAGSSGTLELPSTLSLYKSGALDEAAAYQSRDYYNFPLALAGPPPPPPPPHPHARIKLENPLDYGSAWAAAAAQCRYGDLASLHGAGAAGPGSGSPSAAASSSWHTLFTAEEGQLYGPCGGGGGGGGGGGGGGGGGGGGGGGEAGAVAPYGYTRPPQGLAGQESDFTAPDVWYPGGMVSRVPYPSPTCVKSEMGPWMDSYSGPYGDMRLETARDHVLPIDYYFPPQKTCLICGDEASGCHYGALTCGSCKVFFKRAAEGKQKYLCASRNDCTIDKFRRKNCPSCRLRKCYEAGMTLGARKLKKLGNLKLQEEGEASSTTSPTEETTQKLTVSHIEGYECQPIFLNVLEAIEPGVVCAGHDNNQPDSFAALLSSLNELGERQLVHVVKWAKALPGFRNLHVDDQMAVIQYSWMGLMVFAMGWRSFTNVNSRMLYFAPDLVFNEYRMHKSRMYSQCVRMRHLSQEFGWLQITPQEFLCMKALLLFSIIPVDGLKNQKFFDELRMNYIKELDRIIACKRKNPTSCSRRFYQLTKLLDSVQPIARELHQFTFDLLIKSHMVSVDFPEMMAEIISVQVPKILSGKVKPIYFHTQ

Assay [15] has the same target. Description: qHTS assay to identify small molecule agonists of the androgen receptor (AR) signaling pathway (AID 743036; active = well fitted activation curve with a large enough effect in the signal ratio in the repeat runs, with a control signal flat, not every such curve was filed as active; the % refers to the signal ratio). Put shortly: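 Quantitative HTS of the Tox21 10K library in HEK293 cells bearing a stably integrated UAS-controlled beta-lactamase reporter. Compound exposure lasted 16 h at 37C. Reporter activity was detected by FRET substrate fluorescence after 2 h at room temperature.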

Assay [16] concerns the target Estrogen receptor (Homo sapiens) (UniProt P03372). Description: qHTS assay to identify small molecule antagonists of the estrogen receptor alpha (ER-alpha) signaling pathway (AID 743069; active = well fitted curve in the direction sought with a large enough effect in the signal ratio in the repeat runs, not every such curve was filed as active; the % refers to the signal ratio). The gist of the method:
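HEK293 ER-alpha-UAS-bla GripTite cells, held overnight in 2% charcoal-stripped FBS, 5,000 cells/well, preincubated 4 h, then compound plus 17beta-estradiol for 18 h at 37C. Beta-lactamase read by LiveBLAzer B/G FRET substrate, 2 h at room temperature.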

For assay [17] the target is unchanged. The assay is described as follows: qHTS assay to identify small molecule agonists of the estrogen receptor alpha (ER-alpha) signaling pathway (AID 743075; calls by dose curve).
For assay [18] the target is unchanged. The assay is described as follows: qHTS assay to identify small molecule agonists of the estrogen receptor alpha (ER-alpha) signaling pathway using the BG1 cell line (AID 743079). Also: nearly all actives have a fitted effect of over 20% in size.
Assay [19] can be described thus: qHTS assay to identify small molecule antagonists of the estrogen receptor alpha (ER-alpha) signaling pathway using the BG1 cell line (AID 743080; calls by dose curve;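 also: BG1 cells stimulated with 17beta-estradiol alongside compound; series mostly up to about 70 µM; nearly all actives have a fitted effect of over 25% in size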). The gist of the method: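 Luciferase inhibition measured with ONE-Glo after 30 min at RT in BG1Luc4E2 cells given test compounds and 17beta-estradiol for 21.5 h at 37 C; CellTiter-Fluor viability read in the same wells beforehand.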

Assay [20] can be described thus: qHTS assay for identifying genotoxic compounds that show differential cytotoxicity against isogenic chicken DT40 cell lines with known DNA damage response pathways - wild type cell line (AID 743012). Also: nearly all actives have a fitted effect of over 60% in size. Put shortly:
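Using parental DT40 (300 cells/well), compounds delivered in DMSO incubate 40 h at 37 C/5% CO2. CellTiter-Glo reagent then stands 30 min at room temperature, and luminescence gives cell viability.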

Estrogen receptor (Homo sapiens), sequence (P03372 whole entry, looked up): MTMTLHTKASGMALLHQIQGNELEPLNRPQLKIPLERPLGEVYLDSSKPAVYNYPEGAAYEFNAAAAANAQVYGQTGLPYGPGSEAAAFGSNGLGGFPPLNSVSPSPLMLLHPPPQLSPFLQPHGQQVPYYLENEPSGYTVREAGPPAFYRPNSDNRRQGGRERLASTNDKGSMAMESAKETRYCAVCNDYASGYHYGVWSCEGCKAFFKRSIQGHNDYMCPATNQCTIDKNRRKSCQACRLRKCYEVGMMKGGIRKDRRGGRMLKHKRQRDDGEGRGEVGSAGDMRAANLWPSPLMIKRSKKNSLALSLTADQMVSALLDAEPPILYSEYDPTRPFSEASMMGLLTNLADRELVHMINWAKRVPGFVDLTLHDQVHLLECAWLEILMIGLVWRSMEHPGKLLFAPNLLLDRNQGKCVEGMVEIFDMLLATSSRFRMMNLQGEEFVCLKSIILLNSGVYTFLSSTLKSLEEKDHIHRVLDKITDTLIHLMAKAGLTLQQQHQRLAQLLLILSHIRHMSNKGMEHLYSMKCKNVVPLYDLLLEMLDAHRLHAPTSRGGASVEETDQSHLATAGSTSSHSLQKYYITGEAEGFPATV
Aromatase (Homo sapiens), sequence (P11511 whole entry, looked up): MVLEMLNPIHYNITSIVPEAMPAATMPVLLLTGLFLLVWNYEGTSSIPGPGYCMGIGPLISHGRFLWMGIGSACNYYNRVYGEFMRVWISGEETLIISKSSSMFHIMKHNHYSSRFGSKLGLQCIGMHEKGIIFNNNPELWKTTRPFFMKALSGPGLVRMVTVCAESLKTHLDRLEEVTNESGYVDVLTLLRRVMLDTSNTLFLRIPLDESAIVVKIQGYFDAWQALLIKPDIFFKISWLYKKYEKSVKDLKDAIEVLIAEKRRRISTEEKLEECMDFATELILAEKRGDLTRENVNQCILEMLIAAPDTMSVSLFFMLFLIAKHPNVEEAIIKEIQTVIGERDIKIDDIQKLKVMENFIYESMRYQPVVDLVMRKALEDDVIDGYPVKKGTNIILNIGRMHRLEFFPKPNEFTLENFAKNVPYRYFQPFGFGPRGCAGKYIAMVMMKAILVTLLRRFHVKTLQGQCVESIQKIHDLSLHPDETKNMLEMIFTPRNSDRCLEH

For the compound `C[N+](C)(CCOc1ccccc1)Cc1cccs1`, the compound was called inactive in assay [1], in [3], in [8], in [10] and in assay [11]. Further, the Potency entry in assay [2], in assay [4], in assay [5], in assay [6], in assay [7] and in assay [9] was “inactive” each time. Further, the Potency result in [12] was “inactive”.
On to `CC[N+](CC)(CC(=O)Nc1c(C)cccc1C)Cc1ccccc1` (tested in a mixture with another compound), for which the compound was called inactive in [1], in [3], in assay [10] and in [11]. Further, the Potency in assay [13] was 16 µM (active). Further, the Potency result in assay [2], in [5], in [6], in assay [9] and in [12] was “inactive” throughout.
For `CCC(=O)OCc1ccccc1`, the Potency entry in assay [2], in assay [5], in assay [6], in [7], in assay [9] and in [12] was “inactive” throughout. Besides, the outcome in assay [3], in [8], in assay [10] and in [11] was inactive.
Consider `C=C[Si](OC(C)=O)(OC(C)=O)OC(C)=O`, for which the compound was classed as inactive in [1], in assay [3], in assay [15], in assay [8], in assay [10] and in [11]. For the same compound, the Potency in [13] was 61.1 µM (active). For the same compound, the Potency result in assay [14], in [4], in assay [5], in assay [6], in assay [7] and in [16] was “inactive” throughout. In addition, the Potency result in assay [9], in assay [17], in assay [18], in assay [19] and in [12] was “inactive” each time.
Regarding `CC(C)CC(C)(N)C#N` (stereo unspecified), the Potency entry in [20], in assay [13], in [2], in assay [5], in [6] and in assay [7] was “inactive” each time. For the same compound, the Potency result in [9] and in [12] was “inactive” each time. Moreover, the result in assay [3], in [8], in assay [10] and in assay [11] was inactive.
For `CCOC(=O)c1cnc2c(cnn2CC)c1NN=C(C)C`, the compound was called inactive in [1], in [3], in assay [8], in [10] and in assay [11]. Moreover, the Potency result in [5], in assay [6], in assay [7], in [9], in assay [17] and in assay [18] was “inactive” in each case. In addition, the Potency result in assay [19] and in [12] was “inactive” throughout.
`CN1CCC(=C2c3ccccc3CCc3cccnc32)CC1`: the outcome in [1], in [3], in [8], in [10] and in assay [11] was inactive. Moreover, the Potency entry in assay [13], in [2], in [5], in [16], in assay [9] and in assay [17] was “inactive” each time. For the same compound, the Potency entry in [18] and in [12] was “inactive” throughout. Moreover, in assay [7], the Potency is 23.7 µM (active).
Regarding `Cc1ccccc1N=C(N)N=C(N)N`, the result in [1], in assay [3], in assay [8], in assay [10] and in [11] was inactive. The Potency entry in assay [13], in assay [2], in assay [5], in [6], in assay [7] and in [9] was “inactive” in each case. The Potency result in [12] is “inactive”.
Take `CCCCCCCCCCCCCCC(=O)O`: the call in assay [1], in [3], in assay [8], in assay [10] and in [11] was inactive. Also, the Potency entry in [5], in [6], in assay [7], in [16], in assay [9] and in assay [19] was “inactive” each time. Also, the Potency entry in assay [12] is “inactive”.
For `CC(C)(C)C(=O)Oc1ccc(S(=O)(=O)Nc2ccccc2C(=O)NCC(=O)O)cc1`, the outcome in assay [1], in assay [3], in assay [8] and in [11] was inactive. Also, the Potency result in assay [2], in [5], in [6], in assay [16], in assay [9] and in assay [17] was “inactive” in each case. The Potency result in assay [18], in assay [19] and in assay [12] was “inactive” throughout.
